In PMC4336329 (PLoS ONE, 2015):
Screen size: about 310,000 compounds; about 2,200 (0.71%) showed an effect of 50% or more. The effect is printed as a negative number. The list comes from a sample in which strong results are over-represented; it also holds similar structures and randomly drawn compounds.

Target: human ether-à-go-go-related gene (hERG) potassium channel (human, UniProt Q12809)
Test: primary screen, population patch clamp on CHO cells stably expressing hERG; higher = less effect of the substance
Description: Briefly, Chinese hamster ovary (CHO) cells stably expressing the hERG channel were dislodged from tissue culture flasks and dispensed into PPC plates. […] During the recording, background leak currents were estimated by a 100 ms step to -80 mV from an initial holding potential of -70 mV and subtracted from the subsequent current measurement. The campaign was conducted in two phases using slight differences in recording protocol. In the first phase, the initial voltage pulse used a 100 ms step to -30 mV from a holding potential of -70 mV, a 2 s conditioning step to +25 mV, and a 2 s test step to -30 mV. During the second phase of the screen, the potential during the conditioning step was raised to +45 mV. In both phases of the campaign, a secondary voltage pulse was applied using the same parameters as the second phase initial pulse. The initial and secondary pulses were applied in the absence of compound, and upon application of 1 μM and 10 μM test concentrations. Small molecule effects on hERG current density were quantified by […].

human ether-à-go-go-related gene (hERG) potassium channel, sequence (Q12809 whole entry, looked up): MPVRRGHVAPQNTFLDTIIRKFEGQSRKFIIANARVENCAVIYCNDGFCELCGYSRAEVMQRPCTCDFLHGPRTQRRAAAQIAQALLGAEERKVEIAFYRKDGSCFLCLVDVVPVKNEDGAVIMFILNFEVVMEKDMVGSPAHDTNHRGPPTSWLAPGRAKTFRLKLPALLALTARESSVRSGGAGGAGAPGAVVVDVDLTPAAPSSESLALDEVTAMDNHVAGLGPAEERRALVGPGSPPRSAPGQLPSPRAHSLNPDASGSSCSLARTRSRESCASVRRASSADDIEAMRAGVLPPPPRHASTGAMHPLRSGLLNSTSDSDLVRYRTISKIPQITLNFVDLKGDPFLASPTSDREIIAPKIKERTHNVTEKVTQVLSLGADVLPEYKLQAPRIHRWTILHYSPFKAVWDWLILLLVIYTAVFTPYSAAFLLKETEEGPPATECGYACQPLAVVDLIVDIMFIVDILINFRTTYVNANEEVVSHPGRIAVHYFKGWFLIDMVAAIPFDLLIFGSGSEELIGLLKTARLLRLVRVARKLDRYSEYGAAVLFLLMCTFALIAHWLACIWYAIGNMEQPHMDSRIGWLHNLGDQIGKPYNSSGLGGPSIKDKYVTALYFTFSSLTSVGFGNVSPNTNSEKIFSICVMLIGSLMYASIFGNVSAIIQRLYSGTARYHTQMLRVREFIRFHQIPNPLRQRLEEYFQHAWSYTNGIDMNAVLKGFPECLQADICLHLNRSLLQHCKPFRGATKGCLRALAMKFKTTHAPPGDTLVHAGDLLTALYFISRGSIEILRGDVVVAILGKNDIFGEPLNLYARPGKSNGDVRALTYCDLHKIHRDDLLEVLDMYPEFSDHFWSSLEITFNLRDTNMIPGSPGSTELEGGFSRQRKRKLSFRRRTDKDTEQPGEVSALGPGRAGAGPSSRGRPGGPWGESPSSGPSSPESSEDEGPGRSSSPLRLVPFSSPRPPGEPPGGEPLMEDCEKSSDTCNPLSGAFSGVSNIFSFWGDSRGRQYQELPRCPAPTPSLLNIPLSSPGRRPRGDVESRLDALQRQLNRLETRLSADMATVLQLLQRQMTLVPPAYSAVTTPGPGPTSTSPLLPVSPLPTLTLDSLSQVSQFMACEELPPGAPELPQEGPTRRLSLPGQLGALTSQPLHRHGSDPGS

First: CC(Cc1ccccc1Sc1ccccc1)N(C)C.O=C(O)/C=C\C(=O)O (stereo not shown)
Second: CCN(CC)Cc1ccccc1Sc1ccccc1.O=C(O)/C=C\C(=O)O
The “hERG current change (%, negative = inhibition) at 1uM” value of the first is lower: -60.6% for the first, -6.63% for the second.

First: N/C(Cc1ccccc1Sc1ccccc1)=N\O.O=C(O)/C=C\C(=O)O
Second: N=C(N)Cc1ccccc1Sc1ccccc1.O=C(O)/C=C\C(=O)O
The “hERG current change (%, negative = inhibition) at 1uM” value of the first is lower: 4.44% for the first, 5.87% for the second.

Going from `CC(Cc1ccccc1Sc1ccccc1O)N(C)C.Cl` (stereo not shown) to `CC(Cc1ccccc1Sc1ccc(O)cc1)N(C)C.CCO.Cl` (stereo not shown), the “hERG current change (%, negative = inhibition) at 1uM” value falls from 3.67% to -73.1%.

Compared with `CNC(C)Cc1ccccc1Sc1ccc(O)cc1.Cl` (stereo not shown), `O=C(O)/C=C\C(=O)O.c1ccc(Sc2ccccc2CN2CCCC2)cc1` is higher in “hERG current change (%, negative = inhibition) at 1uM” value: -21.1% for the first, -11.3% for the second.

First: CN1CCN(Cc2ccccc2Sc2ccccc2)CC1.O=C(O)/C=C\C(=O)O
Second: Cc1ccccc1CN1CCN(CC(=O)NC(C)c2ccccc2)CC1 (stereo not shown)
The “hERG current change (%, negative = inhibition) at 1uM” value of the first is lower: -68.1% for the first, 3.82% for the second.

First: CN(C)CCCn1c(SCC(=O)Nc2nc(-c3cccc(Br)c3)cs2)nc2ccccc2c1=O
Second: O=c1c2ccccc2nnn1CSc1nnc2ccccn12
The “hERG current change (%, negative = inhibition) at 1uM” value of the first is lower: -3.37% for the first, 6.78% for the second.

Going from `Cc1ccc([N+](=O)[O-])cc1NC(=O)c1ccccc1` to `CCC(CC)NC(=O)Nc1ccccc1C`, the “hERG current change (%, negative = inhibition) at 1uM” value rises from 0.0028% to 11.5%.

First: N#Cc1ccc(C(=O)Nc2nc(-c3cccs3)c(C(=O)C(F)(F)F)s2)cc1
Second: COc1ccc(CC(=O)Nc2ccc(OC(C)=O)cc2C(=O)O)cc1
The “hERG current change (%, negative = inhibition) at 1uM” value of the first is lower: -18.6% for the first, -3.47% for the second.

First: CC(C)OCCCN1CN(S(=O)(=O)c2ccc(Cl)cc2)c2nc3ccccc3nc21
Second: O=C(NCc1ccccc1Cl)C1CCN(S(=O)(=O)c2ccc(-n3cnnn3)cc2)CC1
The “hERG current change (%, negative = inhibition) at 1uM” value of the first is higher: 13.8% for the first, -3.01% for the second.

Compared with `O=C1Nc2ccc(Cl)cc2/C1=C/C1CC=CCC1` (stereo not shown), `COc1ccc(N2CCN(Cc3oc(CO)cc(=O)c3O)CC2)cc1` is lower in “hERG current change (%, negative = inhibition) at 1uM” value: 7.83% for the first, 2.29% for the second.

Going from `COc1cccc(CN(C(=O)CN2C(=O)c3ccccc3S2(=O)=O)C(C(=O)NCC2CCCO2)c2ccco2)c1` (stereo not shown) to `COc1ccc(CN(C(=O)CN2C(=O)c3ccccc3S2(=O)=O)C(C(=O)NCC2CCCO2)c2ccco2)cc1` (stereo not shown), the “hERG current change (%, negative = inhibition) at 1uM” value rises from -50.1% to -2.31%.

Going from `COc1ccc(CN(C(=O)CN2C(=O)c3ccccc3S2(=O)=O)C(C(=O)NCC2CCCO2)c2ccncc2)cc1` (stereo not shown) to `O=C(NCC1CCCO1)C(c1ccncc1)N(Cc1ccc(F)cc1)C(=O)CN1C(=O)c2ccccc2S1(=O)=O` (stereo not shown), the “hERG current change (%, negative = inhibition) at 1uM” value falls from 0.0687% to -51.2%.

Compared with `COc1cccc(C(C(=O)NCC2CCCO2)N(CC2CCCO2)C(=O)CN2C(=O)c3ccccc3S2(=O)=O)c1` (stereo not shown), `O=C(NCC1CCCO1)C(c1ccco1)N(Cc1ccc(F)cc1)C(=O)CN1C(=O)c2ccccc2S1(=O)=O` (stereo not shown) is lower in “hERG current change (%, negative = inhibition) at 1uM” value: 12.5% for the first, 8.75% for the second.

Going from `Cc1ccc(Sc2ncccc2C(=O)O)cc1C` to `CCOC(=O)c1[nH]c2ccc(OC)cc2c1NC(=O)OC`, the “hERG current change (%, negative = inhibition) at 1uM” value falls from 15.6% to 9.33%.

Compared with `CCOC(=O)N1CCC(NCCNC(=O)c2cccs2)CC1`, `NC(=O)C1CCN(C(=O)N2c3ccccc3Sc3ccccc32)CC1` is lower in “hERG current change (%, negative = inhibition) at 1uM” value: 5.13% for the first, 0.149% for the second.

Going from `CC(C)CNC(=O)C1CCN(c2ccc(S(=O)(=O)N3CCOCC3)cc2[N+](=O)[O-])CC1` to `C=CCNC(=O)C1CCN(c2ccc(S(=O)(=O)N3CCOCC3)cc2[N+](=O)[O-])CC1`, the “hERG current change (%, negative = inhibition) at 1uM” value rises from -9.02% to -2.79%.

First: C=CCN(CC=C)C(=O)C1CCN(S(=O)(=O)c2ccc(-n3cnnn3)cc2)CC1
Second: CCN(CC)C(=O)C1CCN(S(=O)(=O)c2ccc(-n3cnnn3)cc2)CC1
The “hERG current change (%, negative = inhibition) at 1uM” value of the first is lower: -13.1% for the first, 3.52% for the second.

Compared with `O=C(NCc1ccco1)C1CCCN(S(=O)(=O)c2ccc(-n3cnnn3)cc2)C1` (stereo not shown), `O=C(NCc1ccco1)C1CCN(S(=O)(=O)c2ccc(-n3cnnn3)cc2)CC1` is lower in “hERG current change (%, negative = inhibition) at 1uM” value: -26.8% for the first, -62.1% for the second.

Compared with `CN(Cc1ccccc1)C(=O)C1CCN(S(=O)(=O)c2ccc(-n3cnnn3)cc2)CC1`, `O=C(NCc1ccco1)C1CCN(c2ccc(S(=O)(=O)N3CCOCC3)cc2[N+](=O)[O-])CC1` is higher in “hERG current change (%, negative = inhibition) at 1uM” value: -62% for the first, -51.5% for the second.

Going from `C[C@@H]1CN(Cc2nc(Cc3ccccc3F)no2)C[C@H](C)O1` to `O=C(Nc1cccc(C(=O)O)c1)/C(=C\c1ccc2c(c1)OCO2)NC(=O)c1ccccc1`, the “hERG current change (%, negative = inhibition) at 1uM” value falls from 8.68% to 3.01%.
